A selection: hits, their analogues and other compounds. The true share with any hit is near 0.4%.
Rab7 wt modul: modulators of GTP binding to dog Rab7 wildtype GTPase; GST-Rab7 beads, fluorescent GTP binding, flow cytometry; actives lie on both sides; untreated = 100%, excess cold GTP = 0%; GTP binding activity (percent of control), % at 10 µM; 190,000 compounds, 0.055% hits; AID 758;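 active = fluorescent GTP binding to Rab7 beads changed by at least 20 points from the 100% baseline, either direction, mostly lower; inconclusive = compound itself probably fluorescent, or too few beads counted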;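 also: median green fluorescence of bound Bodipy-FL-GTP per Rab7 bead population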
Rac1 mut GTP: human Rac1 activated mutant GTP binding change. GST-Rac1 activated beads, fluorescent GTP binding, flow cytometry; actives lie on both sides; 100% means binding = to untreated wells. percent activity (GTP binding), % at 10 µM. 190,000 compounds, 0.11% hits. AID 764;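 active = GTP binding at least 20 percentage points away from the 100% baseline, in either direction, so actives lie on both sides; inconclusive = Compound likely fluorescent itself, or too few beads counted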
Cdc42 wt GTP: changes GTP binding to wildtype human Cdc42 | P60953 | GST-Cdc42 beads, Bodipy-GTP binding, flow cytometry; actives lie on both sides | percent activity (GTP binding), % at 10 µM | 190,000 compounds, 0.2% hits | AID 761;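 active = percent activity GTP binding at least 20 points away from the 100% baseline, either down as inhibitor or up as activator; inconclusive = compound flagged as likely green fluorescent from well-wide comparison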;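 also: median bead fluorescence of bound Bodipy-FL-GTP at 100 nM; 0% = excess unlabeled GTP control and 100% = no compound control; below 100% means less GTP binding so inhibitor and above means activator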
Target sequence (P60953 whole entry, looked up): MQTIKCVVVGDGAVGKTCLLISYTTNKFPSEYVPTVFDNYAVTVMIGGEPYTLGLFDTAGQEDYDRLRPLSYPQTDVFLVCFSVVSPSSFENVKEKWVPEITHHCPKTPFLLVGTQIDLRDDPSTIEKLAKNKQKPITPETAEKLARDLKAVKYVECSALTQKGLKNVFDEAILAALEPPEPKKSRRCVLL
Rab2 wt GTP: changes GTP binding to wildtype dog Rab2A, up or down; P61105; GST-Rab2 wt beads, Bodipy-GTP binding, flow cytometry; GTP binding activity, % at 10 µM; 190,000 compounds, 0.19% hits;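 active = GTP binding activity at least 20 points away from 100%, either lowered or raised; inconclusive = signal likely due to the compound's own green fluorescence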;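 also: 0% = beads with excess unlabeled GTP and 100% = no-compound control corrected for plate trend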
HRas wt GTP: changes GTP binding to wildtype human HRas; 190,000 compounds, 0.14% hits; GST-Ras wt beads, Bodipy-FL-GTP binding, flow cytometry; actives lie on both sides; GTP binding activity, % at 10 µM; AID 759; P01112;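 active = GTP binding activity at least 20% away from the 100% baseline, either lowered as inhibitor or raised as activator; inconclusive = flagged as likely green fluorescent, judged across all proteins in the well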;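 also: 0% = unlabeled GTP competition control and 100% = no-compound control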
Target sequence (P01112 whole entry, looked up): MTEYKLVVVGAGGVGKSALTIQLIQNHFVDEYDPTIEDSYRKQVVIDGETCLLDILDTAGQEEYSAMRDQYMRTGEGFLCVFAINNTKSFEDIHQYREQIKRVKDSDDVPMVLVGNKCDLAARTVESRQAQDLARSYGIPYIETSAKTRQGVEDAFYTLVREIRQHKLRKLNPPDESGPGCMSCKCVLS
Rac1 wt GTP bind: modulators of human Rac1 wildtype GTP binding; GST-Rac1 beads, fluorescent GTP binding, flow cytometry; actives lie on both sides; 0 = cold GTP competed, 100 = untreated; AID 757; GTP binding activity (% of control), % at 10 µM; 190,000 compounds, 0.27% hits;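 active = GTP binding activity at least 20 points away from the 100% control level, either lower or higher; inconclusive = compound flagged as likely green fluorescent, judged across all proteins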
An asterisk follows results filed as active; ? = inconclusive; [ ] = remark or other dose.

SMILES | Rab7 wt modul | Rac1 mut GTP | Cdc42 wt GTP | Rab2 wt GTP | HRas wt GTP | Rac1 wt GTP bind
CCOc1ccc(Cn2c3ccc(OC)cc3c3nc4ccccc4nc32)cc1 | ? | 115 | 103 | 130*[activator] | 119 | 124*[activator]
COCc1cc(C)nc(N/N=C/c2ccc(-c3ccc(C(=O)O)c(Cl)c3)o2)c1C#N | 97 | 86 | 73* | 77* | 78* | 67*
COC(=O)CNC(=O)COC(=O)Cc1ccc(Cl)cc1 | 98 | 93 | 93 | 100 | 97 | 95
Cc1cccc(Nc2nc(NCc3ccco3)c3ccccc3n2)c1 | 79* | 85 | 84 | 72* | 85 | 88
CCC(Sc1nc(-c2ccccc2)cc(=O)[nH]1)C(=O)O (stereo unspecified) | 96 | 94 | 94 | 93 | 94 | 96
S=c1[nH]nc(-c2ccco2)n1-c1ccccc1Cl | 88 | 79* | 79* | 85 | 84 | 77*
O=C(Nc1cccc(Cl)c1)Nc1ccnc(-c2cccnc2)n1 | 93 | 85 | 64* | 67* | 67* | 77*
CC(C)CN=Cc1c(O)c([N+](=O)[O-])cc2oc3c(c12)CCCC3 | 95 | 94 | 97 | 94 | 97 | 97
O=C(O)COc1ccccc1/C=N/NC(=O)c1cc(-c2ccc(F)cc2)nc2ccccc12 | 99 | 84 | 82 | 86 | 87 | 78*
Nc1cc(Cl)ccc1N1CCCCCC1 | 98 | 93 | 94 | 96 | 98 | 98
CCOC(=O)C1(Cc2ccccc2)CCN(Cc2ccc3cc(NC(C)=O)ccc3n2)CC1 | 99 | 98 | 98 | 100 | 100 | 102
Cc1cc(C)c2c(n1)sc1c(O)cc(=O)[nH]c12 | 100 | 102 | 104 | 103 | 100 | 107
Cc1sc2nc3c(SC(C)C(=O)O)cc(C(=O)c4ccccc4O)cn3c(=O)c2c1C (stereo unspecified) | 89 | 86 | 83 | 85 | 87 | 75*
O=C(N/N=C/c1ccc2nccnc2c1)c1cccc([N+](=O)[O-])c1 | 97 | 89 | 82 | 86 | 88 | 77*
Cc1cc(CN(C)Cc2c(C(=O)N3CCCCCCC3)nc3ccc(Cl)cn23)n[nH]1 | 104 | 92 | 96 | 99 | 98 | 99
CCNC(=O)COC(=O)COc1ccc(Cl)cc1C | 98 | 100 | 102 | 102 | 101 | 105
COc1cc(/C=N/NC(=O)CCN2CCN(Cc3ccccc3)CC2)cc(OC)c1OC | 97 | 101 | 99 | 101 | 100 | 100
CCCCn1c(SCC(=O)c2ccccc2)nc2c1c(=O)[nH]c(=O)n2C | 21* | 36* | 38* | 36* | 41* | 33*
Cc1ccccc1OCCn1cc(C(=S)N2CCN(C)CC2)c2ccccc21 | 105 | 100 | 102 | 104 | 104 | 107
CC(C)n1c(O)c(N=Nc2ccc(Cl)nn2)c2ccccc21 | 117 | 117 | 116 | 129*[activator] | 121*[activator] | 114
Cc1cc(C)n2nc(C(=O)N3CCCC(CNS(=O)(=O)c4cccs4)C3)cc2n1 (stereo unspecified) | 22* | 31* | 34* | 33* | 35* | 28*
Cn1[nH]c(C(F)(F)F)cc1=O | 98 | 97 | 102 | 100 | 101 | 100
CC(C)(C)C(=O)OCC1OC(n2cnc(C(N)=O)n2)C(O)C1O (stereo unspecified) | 104 | 103 | 119 | 114 | 110 | 120*[activator]
COC(=O)C1=C(C)NC(=O)/C1=C\c1cc(C)n(-c2c(C)cccc2C)c1C | 112 | 110 | 121*[activator] | 123*[activator] | 122*[activator] | 113
CCc1ccc(NC(=O)c2cc3c(C)nc4ccccc4c3o2)cc1 | 91 | 89 | 85 | 85 | 87 | 75*
O=C(CN1C(=O)S/C(=C/c2cccnc2)C1=O)N1CCOCC1 | 88 | 91 | 83 | 70* | 78* | 94
Cc1occc1C(=O)NNC(=O)c1ccc(Br)o1 | 104 | 95 | 98 | 99 | 97 | 93
